A short description of test [1]: qHTS assay to identify small molecule agonists of the estrogen receptor alpha (ER-alpha) signaling pathway in the presence of an antagonist - cell viability counter screen (AID 1259386). Also: nearly all actives have a fitted effect of over 30% in size. Also: potency is read from the fitted curve at half-maximal effect. The method, boiled down:
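Compounds tested at 15 concentrations for 22 h at 37C alongside 10.0nM (final) ICI-182,780 antagonist, in VM7Luc4E2 cells grown in phenol red-free, charcoal-stripped medium. Viability read by CellTiter-Fluor fluorescence after 1 h reagent incubation.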

Test [2] concerns the target Progesterone receptor (Homo sapiens) (UniProt P06401). Put plainly: qHTS assay to identify small molecule antagonists of the progesterone receptor (PR) signaling pathway (AID 1346795; active = well fitted inhibition curve with a large enough effect in the signal ratio in the repeat runs, not every such curve was filed as active; the % refers to the signal ratio). The method, boiled down:
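Stimulus R5020 at 1 nM final; cells HEK293T PR-UAS-bla; medium with 2% charcoal-stripped FBS; compound exposure 16 hr at 37C, 5% CO2; detection by FRET beta-lactamase substrate, 2 hr, room temperature.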

The nature of test [3]: qHTS assay to identify small molecule antagonists of the progesterone receptor (PR) signaling pathway - cell viability counter screen (AID 1346798). Also: nearly all actives have a fitted effect of over 50% in size. Also: potency is read from the fitted curve at half-maximal effect. The method, boiled down:
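In the same plates used for the beta-lactamase readout, cell viability of compound- and R5020-treated PR-UAS-bla HEK293T cells (16 hr, 37C) was assessed by CellTiter-Glo luminescence.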
On the technique in general: qHTS replaces the single test concentration by a dilution series.

A short description of test [4]: qHTS assay to identify small molecule antagonists of the TGF-beta/Smad signaling pathway - cell viability counter screen (AID 1346824). Also: nearly all actives have a fitted effect of over 50% in size. The method, boiled down:
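Cytotoxicity counter-screen run in the same wells as the beta-lactamase Smad reporter read: CellTiter-Glo luminescence after 30 min at room temperature. HEK 293T SBE-bla cells had 5 hr compound exposure at 37 C with TGF-beta1 (0.25 ng/mL stock).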

A short description of test [5]: qHTS assay to identify small molecule agonists of the TGF-beta/Smad signaling pathway - cell viability counter screen (AID 1346829). Also: top concentration of the series differs between compounds; nearly all actives have a fitted effect of over 45% in size. The method, boiled down:
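In parallel with the Smad reporter read, viability of HEK 293T cells stably carrying SBE-bla is quantified by ATP luminescence following 5 hr compound treatment.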

Test [6] can be described thus: qHTS assay to identify small molecule agonists of the TGF-beta/Smad signaling pathway (AID 1346859; active = well fitted activation curve with a large enough effect in the signal ratio in the repeat runs, not every such curve was filed as active; the % refers to the signal ratio; also: series mostly up to about 77 µM). The method, boiled down:
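Screening used HEK 293T SBE-bla cells at 4,000/well. Test agents: 5 hr, 37 C. Detection: FRET substrate, 2 hr RT, then excitation 405 nm with emissions at 460 and 530 nm.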

Test [7] addresses Thyrotropin-releasing hormone receptor (Homo sapiens) (UniProt P34981). Kind of test: qHTS assay to identify small molecule agonists of the thyrotropin-releasing hormone receptor (TRHR) signaling pathway (AID 1346891; calls by dose curve; also: series mostly up to about 58 µM). The method, boiled down:
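Readout was intracellular calcium fluorescence in TRHR-Hek293 cells. Cells were incubated 18 h, dye-loaded 2 h at 37 °C, and treated with compound in agonist mode.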

Test [8] is described as follows: Human pregnane X receptor (PXR) small molecule agonists, qHTS cell viability counter screen (AID 1346977). Also: nearly all actives have a fitted effect of over 50% in size. Also: potency is read from the fitted curve at half-maximal effect. The method, boiled down: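 In each well, the PXR reporter HepG2 line was checked for viability: CellTiter-Fluor reagent added 23hr post-dosing, fluorescence read after 1hr incubation at 37C.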
The nature of test [9]: Caspase-3/7 induction in HepG2 cells by small molecules, qHTS assay (AID 1346978). Also: nearly all actives have a fitted effect of over 15% in size. The method, boiled down: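 Caspase-3/7 induction was measured by Caspase-Glo 3/7 luminescence (30 min, room temperature) after a 17 hr compound exposure of wild-type HepG2 cells seeded at 2,000 per well and pre-incubated 5 hr.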
A short description of test [10]: Caspase-3/7 induction in CHO-K1 cells by small molecules, qHTS cell viability counter screen (AID 1346979). Also: nearly all actives have a fitted effect of over 35% in size. Also: potency is read from the fitted curve at half-maximal effect. The method, boiled down:
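Following a 5hr settling period, CHO-K1 cells at 1,500 per well received DMSO-dissolved compounds. Cell viability was quantified 16hr later by CellTiter-Fluor fluorescence, measured after 1hr with reagent at 37C.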

Test [11] is described as follows: Caspase-3/7 induction in CHO-K1 cells by small molecules, qHTS assay (AID 1346980). Also: nearly all actives have a fitted effect of over 15% in size. The method, boiled down:
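Luminescent Caspase-Glo 3/7 read (30min, room temperature) quantified apoptosis induction. Cells were wild-type CHO-K1, treated with compound for 17hr at 37 C and 5% CO2.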

The nature of test [12]: Caspase-3/7 induction in HepG2 cells by small molecules, qHTS cell viability counter screen (AID 1346981). Also: series mostly up to about 92 µM; nearly all actives have a fitted effect of over 30% in size. The method, boiled down:
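CellTiter-Fluor fluorescence measured viability in the same wells used for Caspase-Glo 3/7. HepG2 (wild type) at 2,000 cells/well were pre-incubated 5 hr, dosed, and given reagent at 16 hr, with 1 hr further at 37C.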

Test [13] has as its target Nuclear receptor subfamily 1 group I member 2 (Homo sapiens) (UniProt O75469). Kind of test: Human pregnane X receptor (PXR) small molecule agonists, qHTS assay (AID 1346982). Also: nearly all actives have a fitted effect of over 35% in size. Also: potency is read from the fitted curve at half-maximal effect. The method, boiled down:
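Agonist mode: luminescence from ONE-Glo after 24 h compound exposure at 37C in HepG2 cells carrying hPXR-responsive CYP3A4 luciferase, plated in charcoal-stripped serum medium 5 h beforehand.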

The target of test [14] is Progesterone receptor (Homo sapiens) (UniProt P06401). Put plainly: qHTS assay to identify small molecule agonists of the progesterone receptor (PR) signaling pathway (AID 1346784; calls by dose curve; also: nearly all actives have a fitted effect of over 30% in size). The method, boiled down:
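Reporter assay, GripTite PR-UAS-bla HEK 293T cells: 16 hr exposure to DMSO-dissolved compounds at 37C, 5% CO2, in steroid-depleted (2% charcoal-stripped FBS) medium; beta-lactamase measured by FRET fluorescence.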

Test [15] has as its target Thyrotropin-releasing hormone receptor (Homo sapiens) (UniProt P34981). Put plainly: qHTS assay to identify small molecule antagonists of the thyrotropin-releasing hormone receptor (TRHR) signaling pathway (AID 1346877; active = well fitted inhibition curve with a large enough effect in the repeat runs, not every such curve was filed as active; also: series mostly up to about 51 µM). The method, boiled down: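 Antagonist mode: after a 5 min room-temperature compound exposure, cells were stimulated with 1 nM (final) TRH. Dye-loaded TRHR-HEK293 cells were used, and calcium-dependent fluorescence was followed for 3 min, with 15-point titrations run in triplicate.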

A short description of test [16]: qHTS assay to identify small molecule agonists of the progesterone receptor (PR) signaling pathway - cell viability counter screen (AID 1346799; calls by dose curve; also: nearly all actives have a fitted effect of over 45% in size). The method, boiled down:
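Multiplexed viability read: CellTiter-Glo luminescence, 30 min RT, following LiveBLAzer FRET measurement on PR-UAS-bla HEK293T cells exposed to compounds 16 hr.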

The target in test [17] is Nuclear receptor subfamily 1 group I member 2 (Rattus norvegicus) (UniProt Q9R1A7). Put plainly: Rat pregnane X receptor (rPXR) activation by small molecules, qHTS assay (AID 1346983). Also: nearly all actives have a fitted effect of over 20% in size. The conditions noted are these: rPXR luciferase reporter cells, One-Glo luminescence, 24 h; max activation: active compounds read high. The method, boiled down: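 Luminescent readout (One-Glo luciferase, 30 min room temperature) followed 24 hr compound treatment at 37 C of rPXR cells plated 2,000 per well and preincubated 5hr; qHTS format with compounds delivered in DMSO.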

The target in test [18] is Nuclear receptor subfamily 1 group I member 2 (Homo sapiens) (UniProt O75469). Put plainly: CYP3A4 induction through human pregnane X receptor (PXR) by small molecules, qHTS assay (AID 1346984). Also: nearly all actives have a fitted effect of over 40% in size. The method, boiled down:
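Read-out is luminescence after One-Glo addition, following a 3 hr, 37C incubation with Luciferin-IPA CYP3A4 substrate (3uM final). Before that, compounds were on DPX-2 cells (HepG2 co-transfected with PXR element plus CYP3A4-promoter luciferase) for 24 hr at 37C.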

For test [19] the target is unchanged. Put plainly: Human pregnane X receptor (PXR) activation by small molecules, qHTS assay (AID 1346985). Also: nearly all actives have a fitted effect of over 40% in size. The method, boiled down:
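DPX-2 cells (HepG2 co-transfected with a PXR response element and a CYP3A4-promoter luciferase construct) were seeded at 2,000 per well, rested 5 hr at 37C, then exposed to DMSO-dissolved compounds for 24 hr. Activation was read as luciferase luminescence.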

“And” between values parts separate entries of the source, which are not always exact repeats. Equal values may be shown once. Unmarked numbers belong to inactive results. Inconclusive results are not listed. The source made the active and inactive calls. Unless noted, calls follow the shape of the dose curve; as a rule, active = well fitted curve in the direction sought with a large enough effect in the repeat runs; inconclusive = weak or mixed curves; inactive = no such curve, though single readings can be large; an effect the other way counts as inactive or inconclusive.
% is scaled to controls: 0 for no effect and ±100 for the full control effect.

Sequence of Thyrotropin-releasing hormone receptor (Homo sapiens) (P34981 whole entry, looked up): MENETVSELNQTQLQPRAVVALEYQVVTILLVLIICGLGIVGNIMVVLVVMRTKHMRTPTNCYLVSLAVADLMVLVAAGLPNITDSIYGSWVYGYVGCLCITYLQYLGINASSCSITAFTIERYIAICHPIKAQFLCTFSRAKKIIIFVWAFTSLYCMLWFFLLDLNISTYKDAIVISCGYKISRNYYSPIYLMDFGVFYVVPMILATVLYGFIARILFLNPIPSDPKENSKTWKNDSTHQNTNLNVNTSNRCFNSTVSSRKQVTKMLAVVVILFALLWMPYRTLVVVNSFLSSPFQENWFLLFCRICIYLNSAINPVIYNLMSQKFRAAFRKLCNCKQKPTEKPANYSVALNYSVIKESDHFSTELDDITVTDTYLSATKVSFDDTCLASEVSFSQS
Sequence of Progesterone receptor (Homo sapiens) (P06401 whole entry, looked up): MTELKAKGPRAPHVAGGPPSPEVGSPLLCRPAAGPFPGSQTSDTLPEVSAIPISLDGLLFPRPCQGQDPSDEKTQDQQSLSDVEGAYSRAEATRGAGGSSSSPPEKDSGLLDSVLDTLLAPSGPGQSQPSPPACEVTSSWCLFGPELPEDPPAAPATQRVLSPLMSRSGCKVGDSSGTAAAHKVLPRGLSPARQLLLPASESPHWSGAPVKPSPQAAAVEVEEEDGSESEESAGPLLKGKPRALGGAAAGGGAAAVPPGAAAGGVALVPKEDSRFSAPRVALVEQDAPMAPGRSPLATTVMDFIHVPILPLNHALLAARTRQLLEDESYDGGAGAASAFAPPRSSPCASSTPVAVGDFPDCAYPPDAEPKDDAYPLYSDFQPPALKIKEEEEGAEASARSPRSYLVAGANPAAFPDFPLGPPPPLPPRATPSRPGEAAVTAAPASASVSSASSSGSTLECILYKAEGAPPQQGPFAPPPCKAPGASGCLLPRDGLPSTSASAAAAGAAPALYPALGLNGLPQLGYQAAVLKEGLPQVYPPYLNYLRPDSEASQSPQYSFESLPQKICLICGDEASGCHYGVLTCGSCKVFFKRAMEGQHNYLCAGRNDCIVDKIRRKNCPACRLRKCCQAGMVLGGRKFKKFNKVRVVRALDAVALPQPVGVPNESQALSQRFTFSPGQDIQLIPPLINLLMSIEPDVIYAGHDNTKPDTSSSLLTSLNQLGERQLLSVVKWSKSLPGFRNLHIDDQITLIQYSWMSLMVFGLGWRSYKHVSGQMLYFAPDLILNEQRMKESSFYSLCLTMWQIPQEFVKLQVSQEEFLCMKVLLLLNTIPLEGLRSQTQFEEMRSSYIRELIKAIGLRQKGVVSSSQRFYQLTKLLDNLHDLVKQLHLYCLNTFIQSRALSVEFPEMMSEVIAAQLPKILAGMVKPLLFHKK
Sequence of Nuclear receptor subfamily 1 group I member 2 (Homo sapiens) (O75469 whole entry, looked up): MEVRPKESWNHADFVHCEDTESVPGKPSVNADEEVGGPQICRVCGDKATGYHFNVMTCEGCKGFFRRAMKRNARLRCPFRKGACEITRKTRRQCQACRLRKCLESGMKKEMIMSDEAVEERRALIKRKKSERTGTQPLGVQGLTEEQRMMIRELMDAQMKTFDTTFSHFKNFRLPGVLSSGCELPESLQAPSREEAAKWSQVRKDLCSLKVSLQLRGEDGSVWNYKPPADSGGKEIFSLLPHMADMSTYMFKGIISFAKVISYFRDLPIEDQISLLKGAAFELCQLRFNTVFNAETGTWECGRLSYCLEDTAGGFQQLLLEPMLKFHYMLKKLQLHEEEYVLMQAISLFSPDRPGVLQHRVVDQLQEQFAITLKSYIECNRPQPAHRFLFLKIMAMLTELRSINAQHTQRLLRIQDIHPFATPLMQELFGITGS
Sequence of Nuclear receptor subfamily 1 group I member 2 (Rattus norvegicus) (Q9R1A7 whole entry, looked up): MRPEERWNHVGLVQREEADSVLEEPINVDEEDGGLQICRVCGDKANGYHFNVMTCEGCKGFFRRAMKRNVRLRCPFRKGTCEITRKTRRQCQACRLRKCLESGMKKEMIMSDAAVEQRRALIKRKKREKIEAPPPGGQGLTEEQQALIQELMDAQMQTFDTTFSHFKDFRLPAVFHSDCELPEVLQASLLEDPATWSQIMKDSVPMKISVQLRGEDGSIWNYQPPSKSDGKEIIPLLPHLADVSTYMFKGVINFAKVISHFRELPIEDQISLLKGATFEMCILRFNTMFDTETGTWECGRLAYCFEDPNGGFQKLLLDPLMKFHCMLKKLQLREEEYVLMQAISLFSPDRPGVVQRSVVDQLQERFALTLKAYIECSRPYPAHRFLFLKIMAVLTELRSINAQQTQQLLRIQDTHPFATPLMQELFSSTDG

`C[C@]12CC[C@H]3[C@@H](CCC4=CC(=O)CC[C@@H]43)[C@@H]1CC[C@@H]2OC(=O)CCC1CCCCC1`: the Potency result in [1], in test [2], in [3], in test [4], in test [5] and in test [7] was “inactive” each time. The Potency entry in test [8], in test [9], in test [10], in test [11], in test [12] and in test [13] was “inactive” throughout. Besides, in test [6], the compound was called inactive.
Turning to `N#Cc1cc(I)c(O)c(I)c1`, the Potency was 48.6 µM (active) in test [1], 43.3 µM (active) in test [8], 68600 nM (active) in test [10] and 54.5 µM (active) in test [13]. The Potency result in test [14], in [4], in [5], in test [15], in test [7] and in test [9] was “inactive” in each case. Further, the Potency entry in test [11] is “inactive”. The result in test [6] was inactive.
Take `[CH3][Sn]([CH3])([Cl])[Cl]`: the Potency result in test [14], in [2], in test [16], in test [4], in test [15] and in test [7] was “inactive” each time. The Potency result in test [8], in test [9], in test [11], in test [12] and in test [13] was “inactive” in each case. The compound was called inactive in test [6]. Besides, in test [10], the Potency was 31.1 µM (active) and 54.5 µM (active).
Consider `CCCCCCCCCC(=O)O[C@H]1CC[C@H]2[C@@H]3CCC4=CC(=O)CC[C@@H]4[C@H]3CC[C@]12C`, for which the Potency entry in [1], in test [3], in test [16], in [4], in test [5] and in [15] was “inactive” in each case. Also, the Potency result in test [7], in test [8], in test [9], in test [10], in test [11] and in [12] was “inactive” throughout. For the same compound, the Potency entry in test [18] and in test [19] was “inactive” each time. Also, the compound was called inactive in test [6]. In addition, the max activation in test [17] is -0.997%.
With `CN(C)c1ccc(N(C)C)cc1`, the Potency entry in test [14], in test [2], in [3], in test [4], in test [5] and in test [9] was “inactive” throughout. The Potency entry in test [11] and in [12] was “inactive” in each case. Moreover, in test [6], the outcome was inactive.
Consider `CO/C=C(/C(=O)OC)c1ccccc1COc1cccc(C(F)(F)F)n1`, for which the Potency in test [1] was 8.63 µM (active); in test [8] it was 1.93 µM (active); in test [10] it was 385 nM (active). The Potency result in test [14], in [3], in test [4], in [5], in [15] and in test [9] was “inactive” in each case. Moreover, the Potency result in test [11] was “inactive”. Besides, the outcome in test [6] was inactive.
As for `COC(N)=O`, the Potency entry in test [1], in test [14], in test [4], in test [5], in test [15] and in test [7] was “inactive” each time. The Potency result in test [8], in test [9], in [10], in test [11], in test [12] and in test [13] was “inactive” throughout. For the same compound, the Potency in [3] is 43.3 µM (active). For the same compound, the outcome in [6] was inactive.
In the case of `C=CC(=O)NCNC(=O)C=C`, the Potency result in test [1], in test [14], in [5], in test [15], in test [7] and in [8] was “inactive” each time. The Potency result in [9], in [11] and in test [12] was “inactive” throughout. For the same compound, in [6], the result was inactive. Further, the Potency in test [13] was 30.6 µM (active).
Regarding `CCO[C@H]1O[C@@H]2OC3(C)CC[C@H]4[C@H](C)CC[C@@H]([C@H]1C)[C@@]24OO3`, the Potency result in test [1], in test [14], in test [3], in [16], in test [4] and in test [5] was “inactive” throughout. Moreover, the Potency entry in test [15], in test [7], in test [8], in [9], in [11] and in [12] was “inactive” each time. Besides, in [13], the Potency entry is “inactive”. The compound was called inactive in test [6]. The Potency in test [10] is 266 nM (active).

The values are drawn from PubChem BioAssay (Tox21).
